# Measurements as given in PubChem BioAssay (NCI).
# The panel holds about 83,000 compounds, 20% with a hit somewhere; the sample as a whole holds those more often.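 In brief: 96-well plates, 48 h treatment, single concentration, percent growth endpoint.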 A number with no mark means an inactive call. Calls of active or inactive are those of the source.
# Test system: MCF7 breast
# Experiment: NCI-60 one-dose screen, 48 h (100 = growth as untreated, 0 = no growth, -100 = all killed)
# Settings: 10 µM unless noted
# Description: Growth inhibition of the MCF7 human tumor cell line is measured as a screen for anti-cancer activity. Cells are grown in 96 well plates and exposed to the test compound for 48 hours. Compounds are tested at a single concentration, which is 10^-5 M for most compounds. The reported endpoint is percent growth (GI% or GIPRCNT), where numbers from 0 - 100% represent growth inhibition, and numbers from -100% - 0 represent cell death. For example, a value of 40 represents 60% growth inhibition. A value of 0 means no net growth occurred over the course of the experiment. A value of -40 indicates 40% of cells at the beginning of the experiment died by the end of the experiment. A value of -100 means all cells are dead at the end of the experiment.
# NCI-60 Human Tumor Cell Lines Screen was performed using the standard one-dose NCI protocol, which is described in more detail at https://dtp.cancer.gov/discovery_development/nci-60/default.htm.
# Compounds with GIPRCNT values below 10 were considered active. Activity score was based on GIPRCNT using the following formula: […]
# Score is 0 for GIPRCNT values of 100 or above, 50 for GIPRCNT values of 0, and 100 for GIPRCNT values of -100.
row,Structure (SMILES),growth
1,C=C1C(=O)O[C@H]2[C@H]1CC/C(COC(=O)/C=C/C(=O)NCc1ccc(Cn3c(=O)sn(-c4ccccc4)c3=O)cc1)=C\CC[C@@]1(C)O[C@@H]21,5.01% (active)
2,Fc1ccc(Nc2nc3nonc3nc2Nc2ccc(F)cc2)cc1,3.66% (active)
3,CC12CC(C#N)CCC1O2 (stereo not given),97.9%
4,CC(C)(C)N1CC(OC(N)=O)C1,102%
5,COc1ccc(-c2c(N)n[nH]c2-c2ccccc2O)cc1OC,96.5%
6,NC(=Nc1ccc(N)cc1)C(N)=Nc1ccc(N)cc1,90.4%
7,CCOC(=O)c1c2c(c(C)n1C)-c1nn(Cc3ccc(OC)cc3)cc1CC2,99.3%
8,COc1ccc2cc(-c3ccc(C(=O)NN)c(C)n3)ccc2c1,90.4%
9,Nc1ccc(CCCCc2ccccc2)c(Cl)c1,98.6%
10,COC(=O)c1ccc2oc(NC(=O)c3ccc(N4CCOCC4)c([N+](=O)[O-])c3)nc2c1,94.1%
11,Cc1c(Cl)cccc1NS(=O)(=O)c1ccccc1,107%
12,Cc1cc(N2CCCCC2)nc(N(CCNc2ccnc3cc(Cl)ccc23)Cc2ccccn2)n1,26.2%
13,N[C@H]1CCC[C@@H]1NCCCCN1C(=O)c2cccc3cccc(c23)C1=O,52.8%
14,CC(C)(C)c1ccc(C(=O)Nc2sc3c(c2C(N)=O)CCC(=O)C3)cc1,3.05% (active)
15,COc1cc(/C=C/C(=O)c2ccc(Nc3nc(Nc4ccccc4)nc(Nc4ccc(Cl)cc4)n3)cc2)cc(OC)c1OC,7.84% (active)
16,CCCCCCCCn1cc(C2=C(c3coc4ccc(OC)cc34)C(=O)NC2=O)c2ccccc21,91.8%
17,Cn1nnnc1-c1ccc(N)cc1,90.9%
18,O=C(O)CC1Sc2ccccc2NC1=O (stereo not given),255%
19,CC(C)n1nc(C#Cc2cccc(NC(=O)c3cccc(C(F)(F)F)c3)c2)c2c(N)ncnc21,14.4%
20,NS(=O)(=O)Oc1ccc(-c2sc3cc(O)ccc3c2C(=O)c2ccc(OCCN3CCCCC3)cc2)cc1,29.4%

row,Structure (SMILES),growth
1,CCN(CC)CCCNC(=O)c1ccc(N)cc1O,96.8%
2,N#Cc1c(NC(=O)c2ccccc2I)sc2c1CCCC2,15%
3,O=c1ccn(C2OC(F)(CO)C(O)C2F)c(=O)[nH]1 (stereo not given),91.6%
4,CCOC(=O)c1ccc(NC(=O)CCCN(CC)CC)cc1,96%
5,CCN(CC)CCOc1ccc(/C(=C(\C)c2ccc(OC)c(F)c2)c2ccc(Cl)cc2)cc1,70.3%
6,CS(=O)(=O)c1ccc(-c2nc3cc(Cl)ccc3n2CC(=O)N/N=C/c2ccc(Cl)cc2)cc1,37.4%
7,Cc1nc(Nc2ccc(S(=O)(=O)Nc3cc(C)on3)cc2)c2ccccc2n1,91.9%
8,Cc1[nH]c(-c2nc3ccccc3[nH]2)c(C)c1C(=O)NNc1ccc(Cl)cc1,87.6%
9,Clc1ccc(-c2nnc(-c3ccco3)o2)cc1,95.2%
10,COc1ccc(Oc2nc(Nc3ccc(N4CCCCC4)nc3)ncc2NC(=O)c2cc(OC)cc(OC)c2)cc1,9.76% (active)
11,Clc1ccc(/C=N\N=c2\scc(-c3ccc(Cl)cc3)n2/N=C/c2ccc(Cl)cc2)cc1,93.6%
12,Cc1ccc(/C(=N\N=C(N)N)c2ccccc2)cc1,5.02% (active)
13,COc1ccc(Cn2cnc3cc(C(=O)Nc4cccc5ccccc45)ccc32)c(OC)c1,11.8% [30 µM]
14,COc1cc2c(cc1OC)-c1ccc3cc4c(cc3c1N(CCCn1ccnc1)C2)OCO4,14%
15,COc1cc2c(c(OC)c1OC)C(=O)/C(=C/c1cc(C)c(O)c(C)c1)S2,21.7%
16,CCOc1ccc(S(=O)(=O)c2ccc(C)cc2)c2c1no[n+]2[O-],83.1%
17,O=S(=O)(Nc1ccsc1-c1nc(-c2ccccc2)no1)c1cc(Cl)cc(Cl)c1,92.4%
18,CCCCNC(=O)c1cc(NCc2cc(O)ccc2O)ccc1O,67.7%
19,CN1C[C@@H](c2ccc(Cl)cc2)[C@]2(NC(=S)N(c3ccccc3)C2=O)[C@@]12C(=O)NC1C=CC(Br)=C[C@H]12 (stereo not given in full),51.3%
20,CC(=O)NCC(=O)Nc1ccc(-c2nnc3ccccn23)nc1.CC(=O)NCC(=O)Nc1ccc(-c2nnc3ccccn23)nc1.[Pt+2],110%
